# From PubChem BioAssay AID430 (Sanford-Burnham Center for Chemical Genomics, 2006)
# The campaign covered roughly 63,000 compounds. About 1,100 (1.7%) were called active. Cut-off read from the data, not from the text of the source: active = cytotoxicity above about 50%; inactive = the rest. Shown is part of a subset that was picked to be rich in actives. Potency and affinity values are given separately.
# Assay: cytotoxicity in HPDE-C7 cells, cell-based, fluorescence, HTS (AID 430);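 note: cells exposed to compound for 48 hours before viability readout; 0% = vehicle and 100% = reference cytotoxic drug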
# Details: HPDE-C7 pancreatic duct cells viability, at 10 µM, active compounds read high
row,Structure (SMILES),cytotoxicity
1,CC1Cc2ccccc2N1C(=O)c1ccc2c(c1)nnn2C (stereo not drawn),-5.8% (inactive)
2,Cc1cc2cc(CCNC(=O)CC(C)C)c(=O)[nH]c2cc1C,3.7% (inactive)
3,Cc1ccc2cc(CN(Cc3nnnn3Cc3ccco3)CC3CCCO3)c(=O)[nH]c2c1C (stereo not drawn),-0.4% (inactive)
4,O=C(CSc1nnc(SCc2ccc(Cl)cc2)s1)N1CCN(C(=O)c2ccco2)CC1,-25.8% (inactive)
5,COc1ccccc1NC(=O)C1=C(C)NC(SCC(=O)c2ccccc2)=C(C#N)C1c1ccco1 (stereo not drawn),33.9% (inactive)
6,O=C(O)C1CC(=O)N(Cc2ccccc2)C1 (stereo not drawn),-5.6% (inactive)
7,COC(=O)C1=C(C)OC(N)=C(C#N)C1c1ccc(OC)c(OC)c1OC (stereo not drawn),-14.9% (inactive)
8,O=C(CN1CCC(NC(=O)c2ccc(F)cc2)CC1)NCc1ccccc1F,-5.6% (inactive)
9,FC(F)(F)c1cc(-c2ccco2)nc(NCc2ccco2)n1,0.5% (inactive)
10,CCc1ccc2[nH]c(=O)c(C(c3nnnn3CCOC)N3CCN(c4ccccc4F)CC3)cc2c1 (stereo not drawn),-22% (inactive)
11,COC(=O)C1=CNC=C(C(=O)OC)C1c1ccc(C(=O)OC)cc1,5.1% (inactive)
12,C=CCn1c(-c2cc(OC)c(OC)c(OC)c2)n[nH]c1=S,-1.6% (inactive)
13,Fc1ccc(Br)cc1C1C=C(c2ccc(Br)s2)Nc2ncnn21 (stereo not drawn),55% (active)
14,c1ccc(CCN2CN(CCCN3CCOCC3)c3nc4ccccc4n3C2)cc1,-23.9% (inactive)
15,O=C(NCc1ccc(F)cc1)c1ccc(CS(=O)(=O)Cc2ccccc2F)o1,-13.3% (inactive)
16,CC(C)c1nnc(NC(=O)Cc2cccs2)s1,1.9% (inactive)
17,COc1ccc(C(=O)C(c2ccccc2)N2CCOCC2)cc1 (stereo not drawn),-4.6% (inactive)
18,C=C(C)CSc1nnc(-c2ccccc2)n1N,-23.4% (inactive)
19,COc1cccc(NC(=O)CNC(=O)c2ccc(F)cc2)c1,-1% (inactive)
20,Cc1c(Cl)cccc1Nc1ccccc1C(=O)O,-3.4% (inactive)
21,Cc1sc(NC(=O)CSc2nnc(COc3ccccc3)n2C)c(C#N)c1C,4.2% (inactive)
22,Cc1nc(NC(=O)c2ccco2)sc1C(=O)Nc1ccc(Br)cc1,65.7% (active)
23,CCN(CC)c1ccc2cc(-c3nnc(-c4ccncc4)o3)c(=O)oc2c1,59.2% (active)
24,COc1cc(C(=O)N2CCN(C(=O)c3ccccc3)CC2)cc(OC)c1OC,-2.2% (inactive)

row,Structure (SMILES),cytotoxicity
1,Cc1ccc(-c2cc(-c3ccccc3Cl)[nH]n2)c(O)c1,67.3% (active)
2,Cc1ccc(N2CCN(C(=O)c3ccccc3)CC2)c(C)c1,-29.9% (inactive)
3,CCCCn1c(NC(=O)CC)c(C#N)c2nc3ccccc3nc21,10% (inactive)
4,CCOC(=O)C1=C(CSc2nc(C)cc(C)c2C#N)OC(N)=C(C#N)C1c1cccs1 (stereo not drawn),-28.5% (inactive)
5,CCOc1cc(C2c3c(n[nH]c3C)C(=O)N2c2ccc(Br)cc2)ccc1O (stereo not drawn),15.4% (inactive)
6,CCCOC(=O)c1[nH]c2c(c1C)C(=O)CC(c1ccc(OC)c(OC)c1)C2 (stereo not drawn),-5.7% (inactive)
7,CC1=C(C(=O)NC(C)c2ccc3c(c2)OCCO3)C2(CCC(C)CC2)OC1=O (stereo not drawn),10.7% (inactive)
8,O=C(C1CCC(Cn2c(=S)[nH]c3ccccc3c2=O)CC1)N1CCOCC1 (stereo not drawn),-5.9% (inactive)
9,CC(=O)Nc1ccc(-n2c(C)nc(=O)c(-c3ccccc3)c2C)cc1,2.9% (inactive)
10,COC(=O)c1ccccc1Nc1ccccc1,-2.7% (inactive)
11,CC(=O)N1CCc2cc(S(=O)(=O)NCCN3CCC(C)CC3)ccc21,2.7% (inactive)
12,Cc1nc(N2CCC(C(N)=O)CC2)c2nnn(Cc3ccccc3)c2n1,4.3% (inactive)
13,COc1ccc(-c2nc3ccccc3c(=O)n2CCCn2ccnc2)cc1,-0.2% (inactive)
14,COc1cccc2c1nc(C)c1cc(C)oc12,-6.1% (inactive)
15,COc1ccc2[nH]c(C(=O)O)c(CCC(=O)O)c2c1,5.8% (inactive)
16,CCn1c(Cc2ccccc2)nnc1SCC(=O)Nc1nc2ccccc2s1,-5% (inactive)
17,Cc1ccc(Nc2cc(C)nc3nc(C)nn23)c(C)c1,-12.6% (inactive)
18,CC(C)C(NC(=O)OCc1ccccc1)C(=O)NCC(=O)OC(C)(C)C (stereo not drawn),5.4% (inactive)
19,O=C1CCc2cc(S(=O)(=O)N3CCC(C(=O)NC4CCCC4)CC3)ccc2N1,0.9% (inactive)
20,Cc1ccc(/C(O)=C2\C(=O)C(=O)N(c3cc(C)on3)C2c2cccc(Br)c2)cc1 (stereo not drawn),49.9% (inactive)
21,Cc1cccc(OCc2nnc(SCC(=O)Nc3cc(C)on3)n2C)c1,-0.4% (inactive)
22,O=C(CN(C1CCCCC1)S(=O)(=O)c1ccc(Cl)cc1)NCc1ccncc1,-8.9% (inactive)
23,CCNC(=O)C1CC(=O)N(Cc2ccc3c(c2)OCO3)C(=Nc2ccc(F)cc2)S1 (stereo not drawn),50.6% (active)
24,CCOC(=O)c1c(NC(C)=O)sc2c(O)cccc12,21.8% (inactive)

row,Structure (SMILES),cytotoxicity
1,CCOC(=O)CNc1ncnc2nc[nH]c12,-3.5% (inactive)
2,COc1ccc(N2CCN(CC(=O)Nc3nnc(-c4ccccc4)s3)CC2)cc1,50.3% (active)
3,CCOC(=O)/C=C(\C)Sc1cc(=O)oc2ccccc12,78.4% (active)
4,O=C(Cc1ccccc1)N1CCC(C(=O)N2CCN(c3ccc(F)cc3)CC2)CC1,-6.7% (inactive)
5,COC(=O)c1ccccc1S(=O)(=O)N(Cc1cc2ccc(OC)cc2[nH]c1=O)CC1CCCO1 (stereo not drawn),-2% (inactive)
6,Cc1cc(C)cc(NC(=O)c2nnn(Cc3cc(C)ccc3C)c2N)c1,58.9% (active)
7,Oc1c(CN2CCCCC2)cc(COCc2ccccc2)c2cccnc12,-10.8% (inactive)
8,Cc1cc(=O)[nH]c(SCC(=O)NCc2ccco2)n1,-38.4% (inactive)
9,Cc1ccnc(NC(=O)C2CCN(S(=O)(=O)c3cccc4nsnc34)CC2)c1,-8.3% (inactive)
10,CCC(=O)Nc1cc(C(=O)NCC2CCCN2CC)c(OC)cc1N(C)C (stereo not drawn),-2.6% (inactive)
11,CN(C)CCCN1c2ccccc2Sc2ccccc21,13.7% (inactive)
12,O=C(CN1CCc2ccccc2C1)Nc1ccccc1N1CCCCCC1,93.4% (active)
13,O=C(CCNc1n[nH]c(=O)[nH]c1=O)N1CCOCC1,-0.4% (inactive)
14,CCOC(=O)c1[nH]c(C)c(C(=O)Nc2ccccc2C)c1C,52.4% (active)
15,Cc1cccn2c(=O)c3cc(C(=O)N4CCN(c5ccccc5)CC4)n(C)c3nc12,-18.3% (inactive)
16,COc1ccc(-c2cnc(N)nc2-c2ccc(OC)cc2O)cc1,-4% (inactive)
17,Cc1ccc2c(c1)NC(=O)C(CC(=O)N(C)Cc1ccccc1)O2 (stereo not drawn),1.5% (inactive)
18,c1ccc(-c2cnc(CSc3ncnc4sccc34)o2)cc1,-9% (inactive)
19,CN(C)c1ccc(CN2CCCC(O)C2)cc1 (stereo not drawn),0.6% (inactive)
20,COc1cc(-c2ccccc2)nc(N)n1,-3.4% (inactive)
21,CC1=C(C#N)c2nc(N)c(C#N)c(C)c2/C1=C\c1ccccc1,107% (active)
22,Cc1cccc(Nc2ccccc2)c1,-12.8% (inactive)
23,CCn1c(C(=O)NCc2cccnc2)cc2sc(Cl)cc21,1.8% (inactive)
24,O=C(CCNS(=O)(=O)c1cccc2nsnc12)N1CC(=O)N(CCc2ccccc2)C(=O)C1,-14.8% (inactive)

row,Structure (SMILES),cytotoxicity
1,O=C(c1ccc2c(c1)OCO2)N1CCCc2ccccc21,-12.5% (inactive)
2,COc1ccc(-c2cnc(SCC(=O)Nc3ccc4c(c3)OCO4)n2Cc2ccco2)cc1,5% (inactive)
3,COc1cccc(-c2nc(NC(C)C)c3ccccc3n2)c1O,23.8% (inactive)
4,COC(=O)c1ccc(Cl)c(NC(=O)CN2CCOCC2)c1,0.1% (inactive)
5,CN(Cc1cnn(C)c1)C(=O)c1cc2ccccc2oc1=O,-0.7% (inactive)
6,CCCn1cnc2cc(NCc3cccc(OC)c3O)ccc21,5.7% (inactive)
7,CCOc1ccccc1C1NC(=O)NC(C)=C1C(=O)OC1CCCCC1 (stereo not drawn),1.9% (inactive)
8,CCOC(=O)C(C)Sc1nc2ccccc2c(=O)n1CC (stereo not drawn),-15.7% (inactive)
9,COc1ccccc1-c1nc2n(n1)C(c1ccc(Cl)cc1)C(C(N)=O)=C(C)N2 (stereo not drawn),5.8% (inactive)
10,CCN(Cc1ccccc1)S(=O)(=O)c1ccc(C(=O)Nc2nnc(C3CC3)o2)cc1,4.1% (inactive)
11,CCOc1ccc2nc(C(C)O)[nH]c2c1 (stereo not drawn),-5.7% (inactive)
12,CCN1C(=O)c2cccc3c(NC(=O)c4ccc5c(c4)OCCO5)ccc1c23,84.7% (active)
13,O=C(NCC(=O)N(c1ccc2c(c1)OCO2)C(C(=O)NC1CCCC1)c1ccncc1)c1ccco1 (stereo not drawn),-5.8% (inactive)
14,CCOC(=O)N1CCN(C(=O)c2cccc(OC)c2OC)CC1,6.7% (inactive)
15,O=C(O)CC(c1ccc(Cl)cc1)N1C(=O)CCC1=O (stereo not drawn),-2.8% (inactive)
16,CO[C@H]1C[C@@H]2CC[C@@H](C)[C@@](O)(O2)C(=O)C(=O)N2CCCC[C@H]2C(=O)O[C@H]([C@H](C)C[C@@H]2CC[C@@H](O)[C@H](OC)C2)CC(=O)[C@H](C)C=C(C)[C@@H](O)[C@@H](OC)C(=O)[C@H](C)C[C@H](C)C=CC=CC=C1C,81.1% (active)
17,CCc1ccc(-c2nc(CN3CCC(C(=O)NCCN(CC)c4ccccc4)CC3)c(C)o2)cc1,47.3% (inactive)
18,COC(=O)c1c(NC(=O)c2ccoc2C)sc2c1CCC2,-21% (inactive)
19,CCCc1[nH]nc2c1C(c1ccc(OC)cc1OC)C(C#N)=C(N)O2 (stereo not drawn),-5% (inactive)
20,Nc1c(C(=O)NC2CCCC2)c2nc3ccccc3nc2n1N,11.6% (inactive)
21,O=C(Nc1cccnc1)c1cc(-c2cccs2)on1,14.1% (inactive)
